These results are taken from PubChem BioAssay AID602124 (The Scripps Research Institute Molecular Screening Center, 2011).

What is called inhibition is the change of the read-out against control, counted positive when it falls.

Molecules are shown by their SMILES. The campaign covered roughly 1,300 compounds. About 630 (48%) were called active. Rule as the data show it: active = inhibition above about 6.5%; inactive = the rest. The set was probably picked from earlier hits. A selection follows.

Chain of Tyrosine-protein kinase ABL1 (Homo sapiens) + Ras and Rab interactor 1 (Homo sapiens) (P00519 whole entry, looked up): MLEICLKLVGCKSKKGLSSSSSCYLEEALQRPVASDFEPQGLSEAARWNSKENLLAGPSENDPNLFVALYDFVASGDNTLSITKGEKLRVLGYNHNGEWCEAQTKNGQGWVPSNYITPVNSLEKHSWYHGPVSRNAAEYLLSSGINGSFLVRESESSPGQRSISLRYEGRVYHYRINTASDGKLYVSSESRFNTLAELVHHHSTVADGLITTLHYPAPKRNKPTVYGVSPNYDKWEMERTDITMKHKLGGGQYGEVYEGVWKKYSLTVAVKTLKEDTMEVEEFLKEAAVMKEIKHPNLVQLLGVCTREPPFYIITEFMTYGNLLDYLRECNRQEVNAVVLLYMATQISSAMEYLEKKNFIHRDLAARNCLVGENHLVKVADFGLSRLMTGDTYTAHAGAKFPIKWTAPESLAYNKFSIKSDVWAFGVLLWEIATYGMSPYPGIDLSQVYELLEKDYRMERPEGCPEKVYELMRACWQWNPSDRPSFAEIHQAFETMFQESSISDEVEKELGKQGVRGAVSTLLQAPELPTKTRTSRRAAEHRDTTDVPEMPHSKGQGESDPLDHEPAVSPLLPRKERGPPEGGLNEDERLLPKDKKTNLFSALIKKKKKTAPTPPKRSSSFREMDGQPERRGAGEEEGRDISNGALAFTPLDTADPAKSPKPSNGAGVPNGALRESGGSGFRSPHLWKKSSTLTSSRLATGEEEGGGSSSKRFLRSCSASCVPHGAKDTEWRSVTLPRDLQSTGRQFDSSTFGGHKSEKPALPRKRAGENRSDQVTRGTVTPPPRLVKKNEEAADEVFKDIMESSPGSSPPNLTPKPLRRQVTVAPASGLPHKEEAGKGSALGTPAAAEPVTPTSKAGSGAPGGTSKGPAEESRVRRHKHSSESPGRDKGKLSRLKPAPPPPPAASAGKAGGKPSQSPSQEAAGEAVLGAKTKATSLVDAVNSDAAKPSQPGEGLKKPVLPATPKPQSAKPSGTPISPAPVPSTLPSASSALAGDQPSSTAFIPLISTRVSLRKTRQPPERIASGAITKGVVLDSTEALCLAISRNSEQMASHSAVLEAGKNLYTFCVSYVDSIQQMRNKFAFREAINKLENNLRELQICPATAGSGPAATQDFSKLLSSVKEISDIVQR
Chain of Tyrosine-protein kinase ABL1 (Homo sapiens) + Ras and Rab interactor 1 (Homo sapiens) (Q13671 whole entry, looked up): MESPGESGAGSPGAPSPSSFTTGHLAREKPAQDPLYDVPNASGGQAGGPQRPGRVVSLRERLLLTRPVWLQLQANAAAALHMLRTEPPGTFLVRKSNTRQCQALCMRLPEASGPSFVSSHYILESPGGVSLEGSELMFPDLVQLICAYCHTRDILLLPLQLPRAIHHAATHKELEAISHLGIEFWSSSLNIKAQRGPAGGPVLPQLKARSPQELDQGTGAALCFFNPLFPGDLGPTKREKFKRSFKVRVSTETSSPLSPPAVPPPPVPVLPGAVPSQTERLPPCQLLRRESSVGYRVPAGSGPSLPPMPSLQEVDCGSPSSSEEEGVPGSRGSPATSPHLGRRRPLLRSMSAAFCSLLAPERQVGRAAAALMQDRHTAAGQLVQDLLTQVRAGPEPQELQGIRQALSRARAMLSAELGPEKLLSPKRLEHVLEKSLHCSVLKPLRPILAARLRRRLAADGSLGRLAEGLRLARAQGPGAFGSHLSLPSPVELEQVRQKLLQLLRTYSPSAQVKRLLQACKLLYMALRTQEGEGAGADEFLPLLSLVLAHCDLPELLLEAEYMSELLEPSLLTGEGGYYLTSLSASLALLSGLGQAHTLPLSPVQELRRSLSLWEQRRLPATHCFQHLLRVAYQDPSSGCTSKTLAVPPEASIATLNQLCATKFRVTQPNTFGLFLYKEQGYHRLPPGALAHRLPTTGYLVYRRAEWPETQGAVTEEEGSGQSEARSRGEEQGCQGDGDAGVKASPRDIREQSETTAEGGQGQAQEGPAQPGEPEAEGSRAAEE

This assay has as its target Tyrosine-protein kinase ABL1 (Homo sapiens) + Ras and Rab interactor 1 (Homo sapiens) (UniProt P00519+Q13671). Nature of the assay: disruptors of human Abl and Rin1 association – biochemical, TR-FRET, confirmation (AID 602124). To be noted: TR-FRET Rin1-Abl binding, purified proteins; at 7.35 µM; hits give high values.
Regarding `CCOC(=O)CN(C(=O)COc1nc(C)cc(C)c1C#N)c1ccc(Cl)cc1`, the inhibition was 0.28% (inactive).
The result for `CSc1ncnc2c1ncn2CC(=O)C1CCC2C3CCC4=CC(=O)CCC4(C)C3CCC12C` (centres undefined) reads 11.9% (active); that for `C=CCn1cc(C(=O)NCc2ccc(Cl)cc2)c(=O)c2cc(S(=O)(=O)N(CC)CC)ccc21`, 0.48% (inactive); that for `O=C(c1cn(-c2ccccc2)nc1-c1cc2ccccc2oc1=O)N1CCOCC1`, -4.12% (inactive).
The result for `O=C(Nc1ccc(S(=O)(=O)Nc2ncccn2)cc1)c1cncc(Br)c1` reads 1.84% (inactive); that for `Oc1cccc2cc(-c3ccncc3)cnc12`, 20.6% (active).
Under `CN(Cc1c(F)cccc1Cl)C(=O)CNC(=O)c1ccc2c(c1)OCO2` stands 45.8% (active); under `Nc1nc2n(n1)C(c1ccco1)CC(c1ccc(Cl)c(Cl)c1)N2` (centres undefined), 0.66% (inactive).
For the compound `OC[C@@H]1CN(Cc2ccc(Cl)cc2)C[C@H](n2cnc3c(NCc4ccncc4)ncnc32)O1`, the inhibition is 2.98% (inactive).
Take `CCOC(=O)N1CCC(c2cc(=O)n(-c3ccccc3)[nH]2)CC1`: the inhibition is -2.37% (inactive).
`CCc1ccc(CN(C)C(C)C(=O)Nc2ccc(S(=O)(=O)N3CCCC3)cc2)cc1` (centres undefined): the inhibition is -1.11% (inactive).
Under `C[C@@H]1CN([C@H](C)CO)S(=O)(=O)c2ccc(C#C[C@@H](C)O)cc2O[C@@H]1CN(C)Cc1ccc(-c2ccccc2)cc1` stands 32.5% (active).
Turning to `Cc1cc(NC(=O)CSCC(=O)NC(C)c2ccccc2)no1` (centres undefined), the inhibition was 0.39% (inactive).
`C=CCn1c2ccccc2c2nnc(SCc3[nH]c(=O)[nH]c3C(=O)CCCCC(=O)OCC)nc21`: the inhibition is 71.5% (active).
Turning to `CN(CC(=O)Nc1ccc(F)cc1)CC(=O)Nc1ccc(Cl)c(S(=O)(=O)N2CCOCC2)c1`, the inhibition was 0.32% (inactive).
The result for `O=C(CC1SCCNC1=O)Nc1ccc(Cl)cc1` (centres undefined) reads 12.1% (active); that for `CC(=O)Nc1ccc(CN2CCC(Oc3ccc(C(=O)N4CCCC4)cc3)CC2)cc1`, 3.99% (inactive); that for `NS(=O)(=O)c1ccc(CCNC(=O)Nc2ccc(Cl)cc2)cc1`, -1.53% (inactive).
For the compound `O=C(CNCc1ccco1)Nc1cc(S(=O)(=O)N2CCOCC2)ccc1N1CCCC1`, the inhibition is -1.42% (inactive).
The result for `Cc1cccc(N(C)C(=O)CN2C(=O)COc3ccc(S(=O)(=O)N4CCCCCC4)cc32)c1` reads 7.15% (active); that for `CN(C(=O)c1ccc(NC(=O)Cc2cccc(NC(=O)C3CCN(C(=O)c4ccccc4)CC3)c2)cc1)C1CC1`, 26% (active).
With `O=C(COc1ccc(S(=O)(=O)NCCc2ccccc2)cc1)N1CCCC1`, the inhibition was -1.2% (inactive).
Under `CC(CCO)Nc1nc2c([nH]1)c(=O)n(C)c(=O)n2C` (centres undefined) stands 1.44% (inactive); under `O=c1ccc2c(-c3ccccc3S(=O)(=O)O)c3ccc(O)c(O)c3oc-2c1O`, 67% (active).
